Experiment [1] is described as follows: small molecules captured by biotinylated probe aFSTL3 – biochemical, small-molecule microarray, fluorescence 635/667, stem cell growth factor project, primary screen (AID 1064).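 Note: measures binding of the biotinylated anti-FSTL3 antibody to printed compounds.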 Particulars: higher = more signal.
Experiment [2] is described as follows: binders from COS7 lysate, DM2A8 probe, primary screen, torsin A project, cell lysate, small-molecule microarray, fluorescence 635/667 (AID 1065). To be noted: higher = more signal, COS7 lysate expressing mutant human TOR1A.
The nature of experiment [3]: small molecules captured by biotinylated probe aFGF2 – biochemical, small-molecule microarray, fluorescence 635/667, stem cell growth factor project, primary screen (AID 1067).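 Note: measures binding of biotinylated aFGF2 protein to printed compounds on slides; z-score merges feature fluorescence and signal-to-noise across triplicate slides.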 To be noted: higher = more signal.
A short description of experiment [4]: small molecules captured by biotinylated probe aFGF10 – biochemical, small-molecule microarray, fluorescence 635/667, stem cell growth factor project, primary screen (AID 1071).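 Note: score merges 667 nm spot intensity and signal to noise from triplicate slides.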 To be noted: higher = more signal.
Experiment [5] concerns the target Neurogenic locus notch homolog protein 2 (Homo sapiens) (UniProt Q04721). The experiment in a line: small molecules binding Notch2 protein – biochemical, small-molecule microarray, 635 nm fluorescence, stem cell growth factors, primary screen (AID 1073). To be noted: higher = more signal.
Experiment [6] concerns the target Pro-neuregulin-1, membrane-bound isoform (Homo sapiens) (UniProt Q02297). Nature of the experiment: small molecules binding neuregulin-1 protein – biochemical, small-molecule microarray, fluorescence 635/667, psychiatric disease protein project, primary screen (AID 1075).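 Note: score combines 667 nm spot fluorescence with signal to noise.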 To be noted: NRG1 binding, 635 nm fluorescence, higher = more signal.
The test system of experiment [7] is Neuregulin-1 EGF-like domain. The experiment in a line: small molecules binding NRG1 EGF domain – biochemical, small-molecule microarray, 635 nm fluorescence, primary screen (AID 1081).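 Note: binding of the protein to compounds printed on small-molecule microarray slides.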 Particulars: higher = more signal.
Experiment [8] in a line: FRG1 expression reporter modulators in myotubes – cell-based, C2C12 myotubes, firefly/Renilla luciferase, luminescence, FRG1 inhibition for FSHD, primary screen (AID 1084). To be noted: FRG1 promoter luciferase, higher = more signal, called active from +8 up or from −8 down.
The nature of experiment [9]: small molecules captured by biotinylated probe aFST – biochemical, small-molecule microarray, fluorescence 635/667, stem cell growth factor project, primary screen (AID 1086).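 Note: score merges 667 nm fluorescence with signal-to-noise of each printed compound spot.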 Particulars: higher = more signal.
The nature of experiment [10]: binders of probe aHhip on microarray, primary screen, stem cell growth factor project, biochemical, small-molecule microarray, fluorescence 635/667 (AID 1087).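 Note: score merges spot fluorescence at 667nm with spot signal to noise ratio.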 To be noted: higher = more signal.
Experiment [11] deals with PRMT1 (protein arginine N-methyltransferase 1). Nature of the experiment: small molecules binding arginine methyltransferase PRMT1 – biochemical, small-molecule microarray, 635 nm fluorescence, primary screen (AID 1088).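 Note: binding of Prmt1 protein to compounds spotted on small-molecule microarray slides.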 To be noted: higher = more signal.
Experiment [12] can be described thus: growth effects on S. cerevisiae YJM789 – YJM789 clinical isolate, OD600, 24 h, basal, primary screen (AID 1089).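 Note: growth of clinical yeast isolate S. cerevisiae YJM 789 seeded 1000 cells per well; test concentration not given here.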 To be noted: higher = more signal, called active from +8 up or from −8 down.
Experiment [13] in a line: S. pombe growth modifiers, basal conditions – strain 972, OD600, 24 h, no modulator, primary screen (AID 1090).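 Note: basal condition with compound alone and no growth modifier present; test concentration not given here.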 Particulars: S. pombe 972 growth, higher = more signal, called active from +8 up or from −8 down.
A short description of experiment [14]: budding yeast growth modifiers under rapamycin – strain BY4716, OD600, 96 h, primary screen (AID 1091). Note: test concentration not given here. To be noted: S. cerevisiae BY4716 + rapamycin, higher = more signal, called active from +8 up or from −8 down.
The target in experiment [15] is Torsin-1A-interacting protein 2 (Homo sapiens) (UniProt Q8NFQ8). Nature of the experiment: small molecules binding lysate-expressed LULL1 – cell lysate, human LULL1 lysate, 635/667 nm fluorescence, primary screen (AID 1092).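 Note: score merges per-feature 667 nm fluorescence with signal-to-noise.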 Particulars: small-molecule microarray, hLULL1 lysate binding, 635 nm fluorescence; higher = more signal.
Experiment [16] is described as follows: optical density change of DRC41 E. coli – strain DRC41, OD650, 24 h, E. coli filamentation project, primary screen (AID 1093).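 Note: MC1000 strain lacking acrAB efflux and sulA so SOS filamentation is blocked; test concentration not given here.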 To be noted: E. coli DRC41 growth, higher = more signal, called active from +8 up or from −8 down.
The nature of experiment [17]: probe aLefty2 binding to arrayed compounds – biochemical, biotinylated probe, 635/667 nm fluorescence, primary screen (AID 1094).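 Note: score merges spot fluorescence near 667 nm with spot signal-to-noise ratio.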 Particulars: small-molecule microarray, higher = more signal.
Experiment [18] has as its system Noggin (protein binding on small-molecule microarray). Nature of the experiment: small molecules binding Noggin protein – biochemical, 635/667 nm fluorescence, primary screen (AID 1095).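 Note: score merges 667 nm feature fluorescence with signal to noise over triplicate slides.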 Particulars: 635 nm fluorescence, higher = more signal.
Experiment [19] addresses Neurogenic locus notch homolog protein 3 (Homo sapiens) (UniProt Q9UM47). Nature of the experiment: small molecules binding NOTCH3 protein – biochemical, 635/667 nm fluorescence, primary screen (AID 1096). Particulars: small-molecule microarray, 635 nm fluorescence, higher = more signal.
Experiment [20] can be described thus: probe aEGFR binding to arrayed compounds – biochemical, biotinylated probe, 635/667 nm fluorescence, primary screen (AID 1097).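 Note: probe is a biotinylated anti-EGFR antibody binding compounds printed on slides; score combines fluorescence near 667 nm and signal to noise of each spot.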 To be noted: small-molecule microarray, higher = more signal.

Molecules are shown by their SMILES. Calls of active or inactive are those of the source.

Sequence of Torsin-1A-interacting protein 2 (Homo sapiens) (Q8NFQ8 whole entry, looked up): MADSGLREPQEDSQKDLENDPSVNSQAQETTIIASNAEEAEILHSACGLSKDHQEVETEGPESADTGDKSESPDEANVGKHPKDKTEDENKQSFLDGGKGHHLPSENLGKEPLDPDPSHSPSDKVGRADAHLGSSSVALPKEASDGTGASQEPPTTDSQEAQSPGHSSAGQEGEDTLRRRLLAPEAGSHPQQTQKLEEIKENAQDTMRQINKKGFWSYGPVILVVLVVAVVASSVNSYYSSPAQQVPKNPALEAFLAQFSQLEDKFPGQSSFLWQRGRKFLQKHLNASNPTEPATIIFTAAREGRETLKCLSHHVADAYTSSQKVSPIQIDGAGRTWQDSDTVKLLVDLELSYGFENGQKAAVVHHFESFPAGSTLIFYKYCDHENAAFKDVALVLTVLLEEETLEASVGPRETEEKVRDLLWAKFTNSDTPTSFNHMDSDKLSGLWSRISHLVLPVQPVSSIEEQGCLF
Sequence of Neurogenic locus notch homolog protein 3 (Homo sapiens) (Q9UM47 whole entry, looked up): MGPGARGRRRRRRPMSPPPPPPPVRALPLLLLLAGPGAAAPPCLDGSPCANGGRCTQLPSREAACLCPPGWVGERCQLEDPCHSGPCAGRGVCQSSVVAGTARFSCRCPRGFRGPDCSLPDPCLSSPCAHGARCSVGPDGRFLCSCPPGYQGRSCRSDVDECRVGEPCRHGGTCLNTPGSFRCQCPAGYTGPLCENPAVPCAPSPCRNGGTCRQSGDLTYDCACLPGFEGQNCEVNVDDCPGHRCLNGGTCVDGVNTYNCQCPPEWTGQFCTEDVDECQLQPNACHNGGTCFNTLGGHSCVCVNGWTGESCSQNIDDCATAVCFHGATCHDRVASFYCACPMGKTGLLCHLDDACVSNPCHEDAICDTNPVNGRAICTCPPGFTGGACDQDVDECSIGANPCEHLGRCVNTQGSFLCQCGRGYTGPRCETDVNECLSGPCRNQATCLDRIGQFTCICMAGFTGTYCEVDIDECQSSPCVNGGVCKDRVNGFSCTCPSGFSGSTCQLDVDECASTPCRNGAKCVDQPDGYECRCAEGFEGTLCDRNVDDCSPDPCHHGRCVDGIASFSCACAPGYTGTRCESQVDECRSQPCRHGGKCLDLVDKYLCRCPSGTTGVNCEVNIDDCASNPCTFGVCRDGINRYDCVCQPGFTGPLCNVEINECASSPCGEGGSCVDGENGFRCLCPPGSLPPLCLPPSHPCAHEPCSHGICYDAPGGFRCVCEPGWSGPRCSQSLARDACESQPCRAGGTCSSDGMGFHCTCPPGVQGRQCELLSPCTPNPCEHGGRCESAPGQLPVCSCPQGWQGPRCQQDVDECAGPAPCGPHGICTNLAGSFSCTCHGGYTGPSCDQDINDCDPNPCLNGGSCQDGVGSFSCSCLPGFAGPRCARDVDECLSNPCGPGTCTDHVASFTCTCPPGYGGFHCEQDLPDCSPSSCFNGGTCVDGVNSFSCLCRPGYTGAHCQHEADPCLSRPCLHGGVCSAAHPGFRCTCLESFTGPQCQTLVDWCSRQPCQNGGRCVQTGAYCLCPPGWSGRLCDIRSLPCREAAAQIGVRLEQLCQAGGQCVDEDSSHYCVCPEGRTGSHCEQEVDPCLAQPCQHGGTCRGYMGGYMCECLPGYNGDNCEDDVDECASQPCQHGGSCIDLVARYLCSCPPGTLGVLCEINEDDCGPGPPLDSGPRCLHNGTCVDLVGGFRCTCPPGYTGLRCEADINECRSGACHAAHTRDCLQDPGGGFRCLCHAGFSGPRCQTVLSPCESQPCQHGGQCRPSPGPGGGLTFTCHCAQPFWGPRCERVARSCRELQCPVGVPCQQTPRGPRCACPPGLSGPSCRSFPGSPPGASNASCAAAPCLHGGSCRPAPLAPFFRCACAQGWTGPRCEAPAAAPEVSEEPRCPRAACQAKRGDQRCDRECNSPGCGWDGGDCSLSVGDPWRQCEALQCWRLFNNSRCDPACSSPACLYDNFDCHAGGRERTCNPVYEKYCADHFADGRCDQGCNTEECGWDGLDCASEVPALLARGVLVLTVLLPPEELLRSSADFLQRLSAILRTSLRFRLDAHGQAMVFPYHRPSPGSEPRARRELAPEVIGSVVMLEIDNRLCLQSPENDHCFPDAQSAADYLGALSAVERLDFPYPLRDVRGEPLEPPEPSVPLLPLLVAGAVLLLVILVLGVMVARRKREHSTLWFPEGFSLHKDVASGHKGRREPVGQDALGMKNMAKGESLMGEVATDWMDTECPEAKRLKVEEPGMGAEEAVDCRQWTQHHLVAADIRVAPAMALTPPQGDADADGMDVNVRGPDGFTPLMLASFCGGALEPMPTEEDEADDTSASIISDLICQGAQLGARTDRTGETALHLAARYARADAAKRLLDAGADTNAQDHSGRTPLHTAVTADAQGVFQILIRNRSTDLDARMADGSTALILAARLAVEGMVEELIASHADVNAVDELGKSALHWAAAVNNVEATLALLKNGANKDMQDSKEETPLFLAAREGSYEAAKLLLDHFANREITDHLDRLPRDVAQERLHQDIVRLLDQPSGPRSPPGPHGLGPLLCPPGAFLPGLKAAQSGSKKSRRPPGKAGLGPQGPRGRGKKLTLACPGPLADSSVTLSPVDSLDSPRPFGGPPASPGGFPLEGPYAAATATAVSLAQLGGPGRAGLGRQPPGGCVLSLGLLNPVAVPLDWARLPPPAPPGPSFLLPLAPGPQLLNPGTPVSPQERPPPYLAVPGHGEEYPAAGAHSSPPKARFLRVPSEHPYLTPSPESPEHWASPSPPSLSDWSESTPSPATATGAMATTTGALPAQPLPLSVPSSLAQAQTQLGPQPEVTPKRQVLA
Sequence of Pro-neuregulin-1, membrane-bound isoform (Homo sapiens) (Q02297 whole entry, looked up, the tested form may be a part, canonical isoform): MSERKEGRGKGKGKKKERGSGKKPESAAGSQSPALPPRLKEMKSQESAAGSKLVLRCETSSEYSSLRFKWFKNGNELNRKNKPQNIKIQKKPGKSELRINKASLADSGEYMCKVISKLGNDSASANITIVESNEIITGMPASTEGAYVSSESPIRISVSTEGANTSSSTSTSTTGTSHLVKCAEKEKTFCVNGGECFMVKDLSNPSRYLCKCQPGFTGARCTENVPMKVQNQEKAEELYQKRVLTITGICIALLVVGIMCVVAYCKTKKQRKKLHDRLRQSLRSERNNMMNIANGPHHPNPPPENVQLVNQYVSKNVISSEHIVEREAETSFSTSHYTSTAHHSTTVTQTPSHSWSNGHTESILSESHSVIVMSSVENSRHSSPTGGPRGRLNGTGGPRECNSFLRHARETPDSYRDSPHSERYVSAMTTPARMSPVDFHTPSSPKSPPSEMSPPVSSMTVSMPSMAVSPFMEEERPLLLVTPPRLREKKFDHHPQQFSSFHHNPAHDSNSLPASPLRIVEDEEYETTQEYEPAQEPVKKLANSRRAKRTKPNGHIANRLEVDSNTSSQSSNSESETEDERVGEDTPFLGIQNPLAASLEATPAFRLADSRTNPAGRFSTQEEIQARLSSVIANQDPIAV

On to `N#Cc1ccc(NN2C(C(O)C(c3ccccc3)c3ccccc3)C=CC3C(=O)N(c4ccccc4)C(=O)C32)cc1` (stereo not given), for which the composite z-score in experiment [1] was 0.223; in experiment [2] it was 0.135; in [3], -0.0462; in [4] it was 0.952; in experiment [5], 1.65; in [6], 1.77. Further, the composite z-score in experiment [7] was found to be 1.15; in experiment [9], 1.93; in experiment [10], 0.0585; in [11], 1.07; in experiment [15], 3.58; in experiment [17], 0.167. Also, the composite z-score in experiment [18] is 0.297; in [19], 1.01; in experiment [20] it was 0.0981. Moreover, the z-score in [8] was -0.621 (inactive); in experiment [12] it was 0.43 (inactive); in experiment [13], 1.25 (inactive); in experiment [14], 5.53 (inactive); in [16], -0.0873 (inactive).
Consider `C=C(CC1([C@@H](NP(=O)(c2ccccc2)c2ccccc2)[C@H]2C[C@@H]2CCCC)CC1)c1ccccc1`, for which the composite z-score in [1] was 0.591; in experiment [2], -0.417; in [3] it was -0.218; in experiment [4], 0.194; in [5], 1.42; in experiment [6], 0.896. The composite z-score in experiment [7] was found to be 0.843; in [9], 1.07; in experiment [10], 0.419; in experiment [11], 0.759; in experiment [15], 2.53; in experiment [17] it was 0.153. Moreover, the composite z-score in experiment [18] is -0.591; in experiment [19], 0.418; in experiment [20] it was -0.0844. Also, the z-score in experiment [8] was 2.47 (inactive); in experiment [12], -0.254 (inactive); in experiment [13] it was 0.204 (inactive); in experiment [14], 3.83 (inactive); in [16], -0.357 (inactive).
Turning to `CCCC[C@@H]1C[C@H]1[C@@H](NC(=O)c1ccco1)c1ccc(-c2ccccc2)cc1`, the composite z-score in [1] was -0.207; in experiment [2] it was -0.194; in [3], -0.176; in experiment [4], 0.203; in experiment [5], 0.571; in experiment [6], -0.343. Further, the composite z-score in [7] was 1.02; in experiment [9], 0.425; in [10], 0.0922; in [11], 1.11; in experiment [15], -0.397; in [17] it was 0.0682. Moreover, the results for the composite z-score in [18], in [19] and in [20] were 0.61, 0.234 and 0.0258, respectively. In addition, the z-score in [8] is 1.85 (inactive); in experiment [12], 0.186 (inactive); in experiment [13], 0.316 (inactive); in experiment [14], 0.569 (inactive); in [16] it was -1.45 (inactive).
For the compound `C=C(CCCC)/C(=C/C[C@@H](OC(C)=O)c1ccc(OCCO)cc1)c1cnc2ccccc2c1`, the composite z-score in experiment [1] was 0.0374; in experiment [2], 0.372; in experiment [3], -0.0598; in [4], 0.242; in experiment [5], 0.913; in experiment [6] it was 0.952. Moreover, the composite z-score is 1.01 in experiment [7]; -0.156 in experiment [9]; -0.0618 in experiment [10]; 1.56 in experiment [11]; 2.01 in [15]; -0.132 in experiment [17]. Also, the values for the composite z-score in experiment [18], in experiment [19] and in experiment [20] were 0.542, 0.857 and 0.0507, respectively. Besides, the z-score in experiment [8] was -1.51 (inactive); in experiment [12], 0.273 (inactive); in [13] it was -1.44 (inactive); in experiment [14] it was -0.245 (inactive); in experiment [16], 0.796 (inactive).
For `COc1cc(NN2C(C(O)c3ccco3)C=CC3C(=O)N(c4ccccc4)C(=O)C32)cc(OC)c1OC` (stereo not given), the composite z-score in experiment [1] was -0.178; in experiment [2], -0.218; in experiment [3], -0.116; in experiment [4], 0.127; in [5] it was 0.723; in [6], 1.18. For the same compound, the composite z-score in [7] is 1.21; in [9], 0.162; in experiment [10], -0.0215; in [11] it was 0.216; in experiment [15] it was 2.41; in [17], -0.2. Also, the composite z-score was 0.0945 in experiment [18], 0.703 in experiment [19] and -0.0688 in [20]. Moreover, the z-score was 0.889 (inactive) in experiment [8]; 0.602 (inactive) in experiment [12]; 0.0991 (inactive) in [13]; -0.234 (inactive) in experiment [14]; -1.18 (inactive) in [16].

The values above are taken from PubChem BioAssay.
